Test [1] is described as follows: binders of probe aFSTL3 on microarray, primary screen, stem cell growth factor project, biochemical, small-molecule microarray, fluorescence 635/667 (AID 1064).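 Note: measures binding of the biotinylated anti-FSTL3 antibody to printed compounds.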 The following applies: higher = more signal.
Test [2] is described as follows: binders from COS7 lysate, DM2A8 probe, primary screen, torsin A project, cell lysate, small-molecule microarray, fluorescence 635/667 (AID 1065). As to conditions: higher = more signal, COS7 lysate expressing mutant human TOR1A.
The nature of test [3]: binders of probe aFGF2 on microarray, primary screen, stem cell growth factor project, biochemical, small-molecule microarray, fluorescence 635/667 (AID 1067).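 Note: measures binding of biotinylated aFGF2 protein to printed compounds on slides; z-score merges feature fluorescence and signal-to-noise across triplicate slides.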 As to conditions: higher = more signal.
A short description of test [4]: binders of probe aFGF10 on microarray, primary screen, stem cell growth factor project, biochemical, small-molecule microarray, fluorescence 635/667 (AID 1071).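 Note: score merges 667 nm spot intensity and signal to noise from triplicate slides.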 As to conditions: higher = more signal.
Test [5] concerns the target Neurogenic locus notch homolog protein 2 (Homo sapiens) (UniProt Q04721). The test is described as follows: Notch2 binders on small-molecule microarrays, primary screen, biochemical, small-molecule microarray, 635 nm fluorescence, stem cell growth factors (AID 1073). The following applies: Notch2 binding, higher = more signal.
Test [6] deals with Pro-neuregulin-1, membrane-bound isoform (Homo sapiens) (UniProt Q02297). The test is described as follows: NRG1 binders on small-molecule microarrays, primary screen, psychiatric disease protein project, biochemical, small-molecule microarray, fluorescence 635/667 (AID 1075).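 Note: score combines 667 nm spot fluorescence with signal to noise.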 As to conditions: NRG1 binding, 635 nm fluorescence, higher = more signal.
Test [7] has as its system Neuregulin-1 EGF-like domain. The test is described as follows: binders of neuregulin-1 EGF-like domain, primary screen, biochemical, small-molecule microarray, 635 nm fluorescence (AID 1081).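 Note: binding of the protein to compounds printed on small-molecule microarray slides.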 As to conditions: small-molecule microarray binding, higher = more signal.
The nature of test [8]: FRG1 promoter luciferase signal modulators, primary screen, FRG1 inhibition for FSHD, cell-based, C2C12 myotubes, firefly/Renilla luciferase, luminescence (AID 1084). As to conditions: higher = more signal, called active from +8 up or from −8 down.
Test [9] can be described thus: binders of probe aFST on microarray, primary screen, stem cell growth factor project, biochemical, small-molecule microarray, fluorescence 635/667 (AID 1086).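 Note: score merges 667 nm fluorescence with signal-to-noise of each printed compound spot.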 The following applies: higher = more signal.
Test [10] can be described thus: binders of probe aHhip on microarray, primary screen, stem cell growth factor project, biochemical, small-molecule microarray, fluorescence 635/667 (AID 1087).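 Note: score merges spot fluorescence at 667nm with spot signal to noise ratio.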 As to conditions: higher = more signal.
In test [11] the test system is PRMT1 (protein arginine N-methyltransferase 1). The test is described as follows: PRMT1 binders on small-molecule microarrays, primary screen, biochemical, small-molecule microarray, 635 nm fluorescence (AID 1088).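 Note: binding of Prmt1 protein to compounds spotted on small-molecule microarray slides.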 The following applies: small-molecule microarray binding, higher = more signal.
The nature of test [12]: yeast growth modulation, basal conditions, primary screen, YJM789 clinical isolate, OD600, 24 h (AID 1089).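 Note: growth of clinical yeast isolate S. cerevisiae YJM 789 seeded 1000 cells per well; test concentration not given here.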 As to conditions: S. cerevisiae YJM789 growth, higher = more signal, called active from +8 up or from −8 down.
A short description of test [13]: fission yeast growth modulation, primary screen, strain 972, OD600, 24 h, no modulator (AID 1090).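 Note: basal condition with compound alone and no growth modifier present; test concentration not given here.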 As to conditions: S. pombe 972 growth, higher = more signal, called active from +8 up or from −8 down.
Test [14] can be described thus: S. cerevisiae growth modulation with rapamycin, primary screen, strain BY4716, OD600, 96 h (AID 1091). Note: test concentration not given here. As to conditions: higher = more signal, called active from +8 up or from −8 down.
In test [15] the target is Torsin-1A-interacting protein 2 (Homo sapiens) (UniProt Q8NFQ8). The test is described as follows: LULL1 binders on small-molecule microarray, primary screen, cell lysate, human LULL1 lysate, 635/667 nm fluorescence (AID 1092).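 Note: score merges per-feature 667 nm fluorescence with signal-to-noise.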 The following applies: hLULL1 lysate binding, 635 nm fluorescence, higher = more signal.
The nature of test [16]: E. coli growth modulation, two-sided OD650, primary screen, E. coli filamentation project, strain DRC41, 24 h (AID 1093).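 Note: MC1000 strain lacking acrAB efflux and sulA so SOS filamentation is blocked; test concentration not given here.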 As to conditions: OD650, 24 h, higher = more signal, called active from +8 up or from −8 down.
The nature of test [17]: small-molecule microarray binders of probe aLefty2, primary screen, biochemical, biotinylated probe, 635/667 nm fluorescence (AID 1094).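 Note: score merges spot fluorescence near 667 nm with spot signal-to-noise ratio.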 The following applies: higher = more signal.
In test [18] the test system is Noggin (protein binding on small-molecule microarray). The test is described as follows: Noggin binders on small-molecule microarray, primary screen, biochemical, 635/667 nm fluorescence (AID 1095).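 Note: score merges 667 nm feature fluorescence with signal to noise over triplicate slides.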 As to conditions: 635 nm fluorescence, higher = more signal.
In test [19] the target is Neurogenic locus notch homolog protein 3 (Homo sapiens) (UniProt Q9UM47). Put plainly: NOTCH3 binders on small-molecule microarray, primary screen, biochemical, 635/667 nm fluorescence (AID 1096). As to conditions: NOTCH3 binding, 635 nm fluorescence, higher = more signal.
Test [20] can be described thus: small-molecule microarray binders of probe aEGFR, primary screen, biochemical, biotinylated probe, 635/667 nm fluorescence (AID 1097).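 Note: probe is a biotinylated anti-EGFR antibody binding compounds printed on slides; score combines fluorescence near 667 nm and signal to noise of each spot.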 As to conditions: higher = more signal.

Where “and” joins values, the source holds several entries; their conditions need not be identical. Equal values may be shown once. Calls of active or inactive are those of the source.

Sequence of Neurogenic locus notch homolog protein 2 (Homo sapiens) (Q04721 whole entry, looked up, canonical isoform): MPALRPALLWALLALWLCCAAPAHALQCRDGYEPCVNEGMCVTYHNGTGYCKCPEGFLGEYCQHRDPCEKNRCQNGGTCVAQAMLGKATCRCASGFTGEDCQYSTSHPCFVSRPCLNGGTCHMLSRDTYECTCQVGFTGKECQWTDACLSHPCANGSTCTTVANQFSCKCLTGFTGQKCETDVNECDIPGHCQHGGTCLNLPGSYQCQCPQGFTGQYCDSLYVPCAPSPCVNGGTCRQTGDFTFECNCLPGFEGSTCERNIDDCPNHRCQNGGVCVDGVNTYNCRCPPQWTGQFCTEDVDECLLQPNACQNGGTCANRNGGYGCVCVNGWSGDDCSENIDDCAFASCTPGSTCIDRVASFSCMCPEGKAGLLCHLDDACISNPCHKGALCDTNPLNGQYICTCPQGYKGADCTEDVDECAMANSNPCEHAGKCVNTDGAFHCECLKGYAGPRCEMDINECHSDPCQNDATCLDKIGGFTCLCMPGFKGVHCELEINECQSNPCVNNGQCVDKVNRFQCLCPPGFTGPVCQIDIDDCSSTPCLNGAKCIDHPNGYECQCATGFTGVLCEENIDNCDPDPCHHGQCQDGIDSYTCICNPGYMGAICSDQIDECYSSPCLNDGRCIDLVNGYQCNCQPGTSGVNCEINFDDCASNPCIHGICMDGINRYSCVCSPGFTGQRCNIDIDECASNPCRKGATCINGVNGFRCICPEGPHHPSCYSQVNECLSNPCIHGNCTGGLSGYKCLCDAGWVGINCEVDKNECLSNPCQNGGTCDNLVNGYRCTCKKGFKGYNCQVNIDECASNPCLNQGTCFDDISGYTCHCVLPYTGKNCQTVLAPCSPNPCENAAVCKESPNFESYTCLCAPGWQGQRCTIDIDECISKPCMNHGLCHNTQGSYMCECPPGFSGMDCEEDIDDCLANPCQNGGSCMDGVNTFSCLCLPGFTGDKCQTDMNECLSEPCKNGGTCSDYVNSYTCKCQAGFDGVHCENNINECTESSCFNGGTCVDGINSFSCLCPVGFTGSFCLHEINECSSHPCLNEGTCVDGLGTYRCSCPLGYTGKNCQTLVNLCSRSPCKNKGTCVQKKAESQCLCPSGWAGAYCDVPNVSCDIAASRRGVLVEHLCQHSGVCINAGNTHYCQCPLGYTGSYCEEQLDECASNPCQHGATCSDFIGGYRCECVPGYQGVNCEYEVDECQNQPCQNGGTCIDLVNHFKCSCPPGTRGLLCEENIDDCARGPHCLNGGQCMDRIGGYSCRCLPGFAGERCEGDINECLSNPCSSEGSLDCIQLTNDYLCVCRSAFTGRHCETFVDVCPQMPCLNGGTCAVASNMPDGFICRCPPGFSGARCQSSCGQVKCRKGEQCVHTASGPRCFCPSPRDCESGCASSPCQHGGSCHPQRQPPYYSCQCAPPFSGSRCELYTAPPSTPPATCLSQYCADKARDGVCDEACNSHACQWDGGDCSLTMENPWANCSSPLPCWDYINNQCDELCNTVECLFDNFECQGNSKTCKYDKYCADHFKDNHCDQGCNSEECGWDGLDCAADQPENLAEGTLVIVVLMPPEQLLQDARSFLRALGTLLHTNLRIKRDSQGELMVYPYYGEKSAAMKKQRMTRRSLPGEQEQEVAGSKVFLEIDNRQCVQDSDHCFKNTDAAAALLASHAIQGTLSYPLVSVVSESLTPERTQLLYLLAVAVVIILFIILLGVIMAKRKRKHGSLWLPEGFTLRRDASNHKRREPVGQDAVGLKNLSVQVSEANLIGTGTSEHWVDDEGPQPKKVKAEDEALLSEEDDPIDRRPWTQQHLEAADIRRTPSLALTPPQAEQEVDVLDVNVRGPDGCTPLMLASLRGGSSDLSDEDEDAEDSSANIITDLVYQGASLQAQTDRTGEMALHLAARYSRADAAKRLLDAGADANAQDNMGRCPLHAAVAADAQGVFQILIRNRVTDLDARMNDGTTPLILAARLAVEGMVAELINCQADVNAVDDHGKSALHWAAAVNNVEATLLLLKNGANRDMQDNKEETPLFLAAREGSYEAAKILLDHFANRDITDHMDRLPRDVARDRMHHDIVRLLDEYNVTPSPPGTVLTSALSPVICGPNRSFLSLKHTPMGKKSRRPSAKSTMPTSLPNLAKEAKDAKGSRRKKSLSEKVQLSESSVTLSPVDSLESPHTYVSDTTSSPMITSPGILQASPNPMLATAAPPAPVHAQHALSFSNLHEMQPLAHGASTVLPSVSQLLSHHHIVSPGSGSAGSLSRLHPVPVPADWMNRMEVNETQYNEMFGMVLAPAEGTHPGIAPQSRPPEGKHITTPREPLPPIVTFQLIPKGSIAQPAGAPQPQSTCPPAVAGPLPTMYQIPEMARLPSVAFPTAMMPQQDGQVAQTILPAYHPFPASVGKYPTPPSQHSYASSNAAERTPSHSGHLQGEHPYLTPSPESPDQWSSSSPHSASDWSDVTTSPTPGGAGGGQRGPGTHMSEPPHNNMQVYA
Sequence of Neurogenic locus notch homolog protein 3 (Homo sapiens) (Q9UM47 whole entry, looked up): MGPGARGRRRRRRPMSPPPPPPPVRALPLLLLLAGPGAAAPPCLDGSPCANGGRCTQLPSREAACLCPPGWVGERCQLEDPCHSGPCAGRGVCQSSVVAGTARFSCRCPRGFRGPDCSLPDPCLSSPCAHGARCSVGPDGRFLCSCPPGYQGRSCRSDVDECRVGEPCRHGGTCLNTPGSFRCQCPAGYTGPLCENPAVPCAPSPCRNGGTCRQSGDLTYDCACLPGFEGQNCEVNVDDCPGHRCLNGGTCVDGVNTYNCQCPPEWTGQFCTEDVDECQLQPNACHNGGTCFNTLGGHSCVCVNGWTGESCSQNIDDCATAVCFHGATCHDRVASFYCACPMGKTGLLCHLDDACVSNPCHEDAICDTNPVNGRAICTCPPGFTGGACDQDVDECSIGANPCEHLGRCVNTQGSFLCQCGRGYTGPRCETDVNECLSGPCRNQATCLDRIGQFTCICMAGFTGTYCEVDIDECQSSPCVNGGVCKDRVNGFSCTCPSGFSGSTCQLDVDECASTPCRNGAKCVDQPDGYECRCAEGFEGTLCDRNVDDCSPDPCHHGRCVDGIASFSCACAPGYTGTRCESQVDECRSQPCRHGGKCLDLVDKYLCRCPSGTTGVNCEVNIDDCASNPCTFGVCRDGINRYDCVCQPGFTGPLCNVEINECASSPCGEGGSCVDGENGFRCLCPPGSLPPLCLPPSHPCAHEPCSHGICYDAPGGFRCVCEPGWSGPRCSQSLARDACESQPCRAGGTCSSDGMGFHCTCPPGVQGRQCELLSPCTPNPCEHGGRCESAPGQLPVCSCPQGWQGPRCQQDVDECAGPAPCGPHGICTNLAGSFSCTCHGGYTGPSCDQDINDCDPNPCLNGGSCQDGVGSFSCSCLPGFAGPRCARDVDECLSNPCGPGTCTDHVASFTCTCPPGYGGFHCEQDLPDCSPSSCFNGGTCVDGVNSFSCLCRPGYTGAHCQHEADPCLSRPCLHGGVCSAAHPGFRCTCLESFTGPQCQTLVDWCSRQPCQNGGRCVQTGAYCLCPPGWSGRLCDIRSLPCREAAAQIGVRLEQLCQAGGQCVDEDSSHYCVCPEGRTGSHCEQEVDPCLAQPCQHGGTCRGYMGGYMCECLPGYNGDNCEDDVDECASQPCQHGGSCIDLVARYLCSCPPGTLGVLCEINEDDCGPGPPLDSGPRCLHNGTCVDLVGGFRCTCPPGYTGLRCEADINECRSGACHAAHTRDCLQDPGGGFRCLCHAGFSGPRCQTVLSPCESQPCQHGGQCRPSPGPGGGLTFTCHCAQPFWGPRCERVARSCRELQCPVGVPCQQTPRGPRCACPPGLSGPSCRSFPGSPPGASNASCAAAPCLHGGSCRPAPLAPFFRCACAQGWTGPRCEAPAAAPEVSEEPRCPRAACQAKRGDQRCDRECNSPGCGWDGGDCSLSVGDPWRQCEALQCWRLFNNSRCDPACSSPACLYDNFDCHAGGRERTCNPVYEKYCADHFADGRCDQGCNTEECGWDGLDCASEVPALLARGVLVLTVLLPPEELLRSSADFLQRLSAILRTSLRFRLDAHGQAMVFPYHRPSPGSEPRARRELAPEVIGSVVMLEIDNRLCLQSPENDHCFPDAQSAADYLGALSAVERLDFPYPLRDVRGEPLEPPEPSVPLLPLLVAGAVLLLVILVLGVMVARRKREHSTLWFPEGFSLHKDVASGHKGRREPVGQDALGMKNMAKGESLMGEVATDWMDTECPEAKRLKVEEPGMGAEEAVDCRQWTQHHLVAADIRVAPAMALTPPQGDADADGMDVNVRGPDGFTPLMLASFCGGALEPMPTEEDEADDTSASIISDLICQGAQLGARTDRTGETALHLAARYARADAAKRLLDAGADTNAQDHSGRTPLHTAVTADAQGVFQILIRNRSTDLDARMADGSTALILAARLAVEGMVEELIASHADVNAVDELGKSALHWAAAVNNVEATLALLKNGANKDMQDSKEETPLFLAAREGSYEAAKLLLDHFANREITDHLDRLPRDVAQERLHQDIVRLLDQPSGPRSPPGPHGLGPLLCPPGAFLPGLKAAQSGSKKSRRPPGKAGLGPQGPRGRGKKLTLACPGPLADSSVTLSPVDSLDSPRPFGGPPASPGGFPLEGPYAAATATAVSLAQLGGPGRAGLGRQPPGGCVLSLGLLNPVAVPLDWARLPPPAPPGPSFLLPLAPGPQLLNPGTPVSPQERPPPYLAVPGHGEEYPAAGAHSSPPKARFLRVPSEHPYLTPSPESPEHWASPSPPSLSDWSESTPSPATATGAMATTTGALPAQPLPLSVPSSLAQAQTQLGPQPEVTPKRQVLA

With `COC(=O)c1c2oc(c1C(=O)OC)C(=O)N[C@@H](Cc1ccccc1)Cn1cc(nn1)C1(CCCCC1)NC(=O)N[C@H](CO)CC2`, the composite z-score in [1] is 0.345 and -0.428; in test [2] it was -0.946 and -0.603; in test [3] it was -0.0558 and -0.0752; in test [4], 0.866 and 0.262; in test [5] it was 0.395 and 0.428; in [6] it was 1.23 and 0.0012. The composite z-score in test [7] is 1.31 and 0.747; in test [9] it was 0.247 and 0.182; in test [10] it was -0.0346 and -0.13; in [11], 1.43 and 0.951; in test [15] it was 2.52 and 0.978; in [17], 0.558 and 0.72. Moreover, the composite z-score in [18] is 1.57 and 0.416; in [19], 0.971 and 0.57; in test [20] it was 0.0408 and -0.0697. Moreover, the z-score in [8] was -0.818 (inactive) and -1 (inactive); in [12] it was 0.168 (inactive) and 0.611 (inactive); in test [13] it was -0.79 (inactive) and -0.186 (inactive); in [14], -0.427 (inactive) and -0.2 (inactive); in test [16], 2.09 (inactive) and 1.21 (inactive).

Turning to `COC(=O)CC=C[C@@H](C)[C@@H](CO)NS(=O)(=O)c1ccc(C)cc1`, the composite z-score is -0.659 and -0.717 in test [1]; 0.406 and 0.605 in test [2]; -0.108 and -0.0656 in [3]; 0.242 and 0.526 in test [4]; 0.157 and 0.444 in test [5]; -0.386 and -0.0111 in test [6]. Moreover, the composite z-score was 0.081 and 0.253 in [7]; 0.544 and 0.35 in test [9]; -0.147 and 0.0505 in test [10]; -0.0055 and 0.604 in test [11]; 0.0736 and 1.26 in test [15]; -0.37 and -0.0533 in test [17]. Also, the composite z-score is 0.598 and 0.856 in test [18]; -0.15 and 0.745 in test [19]; -0.118 and 0.0192 in [20]. Moreover, the z-score in test [8] was 0.862 (inactive) and -1.81 (inactive); in test [12], 0.102 (inactive) and 0.479 (inactive); in test [13] it was -0.178 (inactive) and -0.491 (inactive); in [14], 0.218 (inactive) and -0.249 (inactive); in [16], -0.0928 (inactive) and 0.0226 (inactive).

For `Cc1cc2c(nc1C)CCCN2CC(O)CN1CCCc2nc(-c3ccc(Br)cc3)ccc21` (stereo not given), the composite z-score in test [1] is 0.738 and 1.41; in test [2], 0.694 and 0.644; in test [3], 0.115 and 0.363; in test [4], 0.902 and 0.602; in test [5] it was 1.15 and 1.39; in test [6] it was 1.56 and 1.11. In addition, the composite z-score is 1.16 and 1.11 in test [7]; 0.916 and 0.891 in test [9]; 0.968 and 2.11 in test [10]; 1.55 and 1.54 in test [11]; 1.25 and 1.75 in test [15]; 0.467 and 0.823 in test [17]. The composite z-score was 1.02 and 0.741 in [18]; 1.1 and 1.11 in test [19]; 0.304 and 0.48 in [20]. Moreover, the z-score in [8] is 4.83 (inactive) and 2.39 (inactive); in [12], 0.612 (inactive) and 1.25 (inactive); in [13] it was -3.62 (inactive) and -0.716 (inactive); in test [14] it was -1.15 (inactive) and -0.578 (inactive); in test [16], -0.804 (inactive) and 0.109 (inactive).

With `CO[C@H]1COC(=O)CC=C[C@@H](C)COC(=O)[C@@H](OCc2ccccc2)C=C[C@@H]1C`, the composite z-score was -0.773 in [1]; 1.86 in test [2]; -0.213 in test [3]; -0.68 in test [4]; -1.02 in test [5]; -0.212 in test [6]. In addition, the composite z-score was 1.14 in [7]; -0.28 in test [9]; -0.0994 in test [10]; 1.47 in test [11]; -0.404 in test [15]; -0.353 in [17]. The figures for the composite z-score in test [18], in test [19] and in test [20] were 2.02, -0.294 and -0.135, respectively. Besides, the z-score is -0.971 (inactive) in [8]; -0.744 (inactive) in test [12]; -1.31 (inactive) in test [13]; -0.855 (inactive) in test [14]; 0.973 (inactive) in test [16].

The record behind these values is PubChem BioAssay.
